Laboratory results taken from PubChem BioAssay AID2685 (National Center for Advancing Translational Sciences (NCATS), 2010).
In all, about 320,000 compounds went through this assay and about 2,100 (0.66%) were called active. Not shown: some 53% with an inconclusive outcome. The call rests on the fitted dose curve; in most records, active means well fitted inhibition curve with a large enough effect in the signal ratio, with a control signal flat (not every such curve was filed as active); inconclusive means small, poorly fitted or top-dose-only effect, or effect the other way, or a change in a side signal; inactive means flat fitted curve, though single readings scatter; the % refers to the signal ratio. Only a selection was taken, and actives are over-represented in it overall.

Assay: qHTS Assay for Lipid Storage Modulators in Drosophila S3 Cells;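 on cell number change: cells counted by Cell Tracker Red CMTPX staining in the red channel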; on lipid storage change, negative = inhibition: on the % scale 0 is the no-effect control and ±100 the full control effect
Conditions: BODIPY lipid droplet fluorescence, 18-24 h, cells fed with added oleic acid; cell number change: measured here: cell count max response; series mostly up to 46.1 µM; lipid storage change, negative = inhibition: at the top concentration
Summary of the method: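 Drosophila S3 cells got compounds at several concentrations plus oleic acid (400 uM solution). Laser-scanning cytometry with 488 nm excitation read lipid droplets at 500-530 nm and cells at 575-640 nm. Percent activity was relative to 20 uM Triacsin C.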
Potency means the concentration at half of the fitted maximal effect.

Compound | outcome | cell number change [%] | lipid storage change, negative = inhibition | Potency
O=C(O)c1ccc(-n2ccnc2)c([N+](=O)[O-])c1 | inactive | 9.03 |  | 
Cc1ccc(N2CC(NC(=O)C(=O)c3c[nH]c4ccccc34)CC2=O)cc1C (stereo unspecified) |  | 20.5 | 1.15% (inactive) | 
CCOc1ccccc1NCc1cc(=O)oc2cc(C)ccc12 | inactive | -3.97 |  | 
CN1C(CC(=O)c2ccccc2)CCCC1CC(O)c1ccccc1 (stereo unspecified) |  | -3.64 |  | 18.4 µM (active)
Cc1cccc(OCC(=O)N=Nc2c(O)[nH]c3ccc([N+](=O)[O-])cc23)c1 |  | -0.974 | -6.55% (inactive) | 
CN1CCN(Cc2nc(N)nc(Nc3ccc4c(c3)OCCO4)n2)CC1 |  | -0.153 | 1.73% (inactive) | 
CCOC(=O)N1CCN(CC(O)COc2ccc3c(c2)CCC3)CC1 (stereo unspecified) |  | -3.83 | 12.3% (inactive) | 
OCCN1CCN(c2cc(C(F)(F)F)nc3c(F)cccc23)CC1 |  | 16.3 | 5.94% (inactive) | 
CCOC(=O)CSc1nnc(-c2ccc3ncccc3c2)n1C |  | -5.02 | 19.8% (inactive) | 
O=C(CCS(=O)(=O)c1ccccc1)Nc1nc2cc3c(cc2s1)OCO3 |  | -2.46 | 10.2% (inactive) | 
Cc1cc(OC(C)C(=O)NNC(=O)Nc2ccc(F)cc2F)cc(C)c1Cl (stereo unspecified) |  | 12.3 | -7.22% (inactive) | 
CCC1CN(C(=O)N2CCC(C(=O)NCc3cc(OC)c(OC)c(OC)c3)CC2)c2ccccc2O1 (stereo unspecified) | inactive | -18 |  | 
CCOC(=O)[C@@H]1[C@H]2COc3ccccc3[C@H]2N2C(=O)N(c3ccc(Cl)cc3)C(=O)[C@]12C |  | 10.8 | 17.4% (inactive) | 
COc1ccc(-c2csc3ncnc(N4CCN(c5ccc(OC)cc5)CC4)c23)cc1 | inactive | 11.5 |  | 
COC(=O)CNc1nc(C2CC2)nc2c1nnn2Cc1ccccc1Cl |  | -11.7 | -17.4% (inactive) | 
O=C(CSc1n[nH]c(-c2cc(Cl)ccc2Cl)n1)NCCN1C(=O)CSC1=O |  | -24.6 |  | 18.4 µM (active)
CCOC(=O)C1CCN(C(=O)c2ccc(Oc3cc(Cl)cc(Cl)c3)o2)CC1 |  | 4.65 | 4.49% (inactive) | 
COc1ccc(NC(=O)C2CCCN(C(=O)Nc3ccc(OC)cc3)C2)cc1 (stereo unspecified) |  | 16.7 |  | 1.03 µM (active)
Cc1cccc(C(=O)Nc2ccc(C(=O)/C=C/c3ccncc3)cc2)c1 |  | -3.72 |  | 6.51 µM (active)
Cc1ccc(CCNC(=O)CCNS(=O)(=O)c2ccc3c(c2)oc(=O)n3C)cc1 |  | 0.906 | 9.42% (inactive) | 
O=C(CSc1nnnn1-c1ccc2c(c1)OCCO2)N1CCN(C(=O)c2ccco2)CC1 | inactive | -0.608 |  | 
COc1ccc(C2CC(=O)N(CC(=O)NCC3CCCO3)c3ccccc3S2)cc1 (stereo unspecified) | inactive | 0.213 |  | 
FC(F)(F)c1ccnc(N2CCN(Cc3cnc(-c4ccccc4)[nH]3)CC2)c1 |  | 15 | 8.54% (inactive) | 
